# Results taken from ChEMBL document CHEMBL4808148, “HDAC6 screening dataset using tau-based substrate in an enzymatic assay yields selective inhibitors and activators” (2021).
# In all, about 5,600 compounds went through this assay and about 390 (7%) showed an effect of 50% or more. This excerpt belongs to a sample that is enriched for strong results. Non-standard residues stand in square brackets, D forms with d. Residues, ends and D or L forms follow the SMILES beside them.
# Target: T1, Protein deacetylase HDAC6 (Homo sapiens) (UniProt Q9UBN7)
# T1 sequence (whole entry): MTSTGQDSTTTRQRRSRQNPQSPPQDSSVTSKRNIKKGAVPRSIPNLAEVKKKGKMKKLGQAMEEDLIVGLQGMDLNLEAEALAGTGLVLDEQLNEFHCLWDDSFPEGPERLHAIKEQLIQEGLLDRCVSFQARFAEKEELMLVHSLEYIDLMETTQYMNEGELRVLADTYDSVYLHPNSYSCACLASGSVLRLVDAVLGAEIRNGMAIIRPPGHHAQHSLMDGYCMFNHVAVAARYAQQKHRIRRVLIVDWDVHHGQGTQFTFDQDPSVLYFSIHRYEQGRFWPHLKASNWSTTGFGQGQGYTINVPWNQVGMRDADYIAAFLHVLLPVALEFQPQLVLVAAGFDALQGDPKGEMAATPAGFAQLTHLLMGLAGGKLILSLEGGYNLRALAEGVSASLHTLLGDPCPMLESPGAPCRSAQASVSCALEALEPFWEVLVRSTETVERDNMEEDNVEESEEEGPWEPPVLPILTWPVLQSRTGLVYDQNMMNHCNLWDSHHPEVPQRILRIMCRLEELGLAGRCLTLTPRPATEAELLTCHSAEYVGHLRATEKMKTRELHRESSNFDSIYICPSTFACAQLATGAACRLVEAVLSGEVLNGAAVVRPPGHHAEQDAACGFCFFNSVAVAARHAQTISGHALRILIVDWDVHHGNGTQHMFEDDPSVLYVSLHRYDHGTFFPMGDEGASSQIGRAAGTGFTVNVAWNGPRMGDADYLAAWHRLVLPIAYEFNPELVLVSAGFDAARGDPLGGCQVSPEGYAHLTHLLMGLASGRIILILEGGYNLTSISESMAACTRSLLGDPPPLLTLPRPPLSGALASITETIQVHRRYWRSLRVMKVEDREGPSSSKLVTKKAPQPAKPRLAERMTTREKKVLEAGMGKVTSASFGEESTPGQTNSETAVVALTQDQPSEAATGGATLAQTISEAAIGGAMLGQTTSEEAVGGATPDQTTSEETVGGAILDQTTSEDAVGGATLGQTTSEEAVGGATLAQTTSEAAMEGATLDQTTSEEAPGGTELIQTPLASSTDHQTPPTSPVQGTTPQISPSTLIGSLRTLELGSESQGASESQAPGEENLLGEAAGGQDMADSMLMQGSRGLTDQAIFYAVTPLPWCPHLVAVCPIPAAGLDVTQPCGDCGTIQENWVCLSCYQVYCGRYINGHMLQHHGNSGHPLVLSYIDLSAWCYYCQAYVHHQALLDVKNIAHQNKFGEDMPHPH
# Conditions: at 10 µM
row,Compound,inhibition [%]
1,COc1cc(N2CCC(N3CCN(C)CC3)CC2)ccc1Nc1ncc(Cl)c(Nc2ccccc2S(=O)(=O)C(C)C)n1,17.9
2,CCOC(=O)c1ccc(C#Cc2ccc3c(c2)C(C)(C)CCS3)nc1,22.8
3,Cc1cccc(C#Cc2ccccc2)n1,101
4,c1ccc(NCc2ccc(CNc3ccccn3)cc2)nc1,-9.35
5,CCCCCN1CCC(C(N)=O)CC1,3.67
6,CN1CCC(Nc2ncc3ncnc(Nc4ccc(F)c(Cl)c4)c3n2)CC1,20.6
7,c1ccc2[nH]c(-c3cscn3)nc2c1,97.3
8,CCCCC1(COC(=O)CCC(=O)O)C(=O)N(c2ccccc2)N(c2ccccc2)C1=O,37.6
9,CC(C)C[C@@H](C(=O)N[C@H](C(=O)OC1CCCC1)c1ccccc1)[C@H](O)C(=O)NO,-7.78
10,CNC(=O)c1cc2c(cn1)[nH]c1ccccc12,71.2
11,Cc1ccc(S(=O)(=O)NC2c3ccccc3Oc3ccccc32)cc1,0.27
12,COc1ccccc1OCC(O)COC(N)=O (centres undefined),75.6
13,C#Cc1cnc2nc(O)n(C(CC)CC)c2n1,-6.31
14,COc1cc(/C=C/c2ccc(O)cc2)cc(OC)c1,99
15,CN1CCCN=C1/C=C/c1cccs1,82.3
16,CC(C)(O)CNc1nc(Nc2ccnc(C(F)(F)F)c2)nc(-c2cccc(C(F)(F)F)n2)n1,36.2
17,O=C(C1CC1)N1CC[C@@H](Cc2n[nH]c(=O)n2-c2ccc(-c3ccc4occc4c3)cc2)C1,39.2
18,CCCC(=O)O[C@]1(C(=O)CO)CCC2[C@@H]3CCC4=CC(=O)CC[C@]4(C)C3[C@@H](O)C[C@@]21C (some centres undefined),13.5
19,NS(=O)(=O)c1cc2c(cc1Cl)NCNS2(=O)=O,-9.26
20,COc1cccc(/C=N/C=N/c2cccc(OC)c2)c1,99.8
21,COc1ccc(O)cc1,19.4
22,COC(=O)/C=C/c1cc(O)ccc1O,28.1
23,O=c1cc(N2CCOCC2)oc2c(-c3ccccc3)cccc12,1.23
24,CN1CCN(CCCN2c3ccccc3Sc3ccc(C(F)(F)F)cc32)CC1,59.5
25,CC(=O)Oc1c(C)cc(OCC(O)CNC(C)C)c(C)c1C (centres undefined),28.4
26,CCNC(=O)N1CCN(CCCC(c2ccc(F)cc2)c2ccc(F)cc2)CC1,-5.99

row,Compound,inhibition [%]
1,O=C(c1ccc(OCCN2CCCCC2)cc1)c1c(-c2ccc(O)cc2)sc2cc(O)ccc12,38.5
2,CC[C@H](C)[C@H](N)C(=O)O,9.28
3,O=[N+]([O-])c1cc2nc(O)c(O)nc2cc1[N+](=O)[O-],-5.28
4,COc1ccc2nc3[nH]nc(C)c3c(NCCOCCO)c2c1,0.89
5,CC(C)(Sc1ccc(CCN(CCCCC2CCCCC2)C(=O)NC2CCCCC2)cc1)C(=O)O,10.4
6,O=C(O)C1=CCNCC1,5.63
7,O=C1Nc2ccc(I)cc2C1=Cc1cc(Br)c(O)c(Br)c1,72.9
8,COc1ccc2c(C(=S)N(C)CC(=O)O)cccc2c1C(F)(F)F,8.32
9,Oc1ccc2ccccc2c1Cc1c(O)ccc2ccccc12,25.7
10,O=C(NC1CC1)c1cc(-c2cccs2)on1,75.4
11,CCc1cccc(CC)c1NC(=O)c1nn(C)c2c1CCc1cnc(Nc3ccc(C(=O)NC4CCN(C)CC4)cc3OC(F)(F)F)nc1-2,-2.89
12,CC(=O)NCC(=O)N[C@H](CCC(=O)O)C(=O)O (Ac-Gly-[dE]-OH),1.3
13,CC(O)CCCCn1c(=O)c2c(ncn2C)n(C)c1=O (centres undefined),14.8
14,COc1ccccc1C(=O)Nc1cc2c(cc1N1CCCC1)n(C)c(=O)n2C,46.1
15,COc1ccc2[nH]c([S@@+]([O-])Cc3ncc(C)c(OC)c3C)nc2c1,26.7
16,CCCNC(=O)N1N=C(c2ccc(N)cc2)c2cc3c(cc2C1C)OCO3 (centres undefined),26.2
17,Cc1cc(NCCO)nc(-c2ccc(Br)cc2)n1,85.2
18,Cc1ccc2c(c1)C(=O)C1(O)CCN(c3ccccc3)C1=N2 (racemic),1.13
19,CN1c2cc3c(cc2N=C(c2ccc(C(=O)O)cc2)c2ccccc21)C(C)(C)CCC3(C)C,27.7
20,O=c1c2c(c1=O)N(CCP(=O)(O)O)CCCN2,12.1
21,CO[C@@H]1[C@H](OC(=O)/C=C/C=C/C=C/C=C/C(=O)O)CC[C@]2(CO2)[C@H]1[C@@]1(C)O[C@@H]1CC=C(C)C,3.49
22,CN(C)CCC1(c2ccc(Cl)cc2)Cc2ccccc2C(=O)O1 (racemic),3.8
23,Nc1ncnc2c1ncn2[C@@H]1O[C@H](CO)C[C@H]1O,-9.63
24,CC(C)=CCOc1ccc(/C=C/C(=O)c2ccc(OCC=C(C)C)cc2OCC(=O)O)cc1,-0.94
25,O=C(Nc1ccccc1)C12CC1/C(=N\O)c1ccccc1O2 (centres undefined),16.1
26,COCC(O)Cn1ccnc1[N+](=O)[O-] (centres undefined),2.38

row,Compound,inhibition [%]
1,OCCOCCN1CCN(C(c2ccccc2)c2ccc(Cl)cc2)CC1 (centres undefined),89.5
2,O=C(O)c1ccccn1,12.2
3,C/C(=C\CNc1ncnc2[nH]cnc12)CO,5.74
4,CC1(N)CCN(c2cnc(-c3cccc(Cl)c3Cl)c(N)n2)CC1,21.6
5,N#Cc1cc(CN2CCC(Nc3ncnc4sc(Cl)cc34)CC2)ccc1F,6.29
6,O=C(O)COc1ccc(C(=O)c2cccs2)c(Cl)c1Cl,19.9
7,C[C@H](NC(=O)CNC(=O)c1cccc(Cl)c1)c1ccccc1,21.1
8,O=C(O)C[C@H]1CC[C@H](c2ccc(-c3ccc(Nc4ccc(C(F)(F)F)nc4)cn3)cc2)CC1,17.5
9,Clc1ccc2c(NCCNc3ccnc4cc(Cl)ccc34)ccnc2c1,14.9
10,COC(=O)c1ccc(O)cc1,16.3
11,Oc1ccc(C(O)CNCCCCCCNCC(O)c2ccc(O)c(O)c2)cc1O (centres undefined),-3.51
12,C/C(=N\NC(=O)[C@@H]1C(=O)NC[C@H]1c1ccccc1)c1cccc(Br)c1,17.4
13,COc1cccc(-c2cc(NCc3ccc4c(c3)OCO4)nc(N)n2)c1,68.7
14,O=C(O)[C@@H]1C[C@@H](O)CN1,16.1
15,CCOC(=O)c1ccc(N2NC(=O)/C(=C/c3ccc([N+](=O)[O-])o3)C2=O)cc1,66.9
16,CCCCCCCCCCCCCCCCCCO,10.8
17,CCN(CC)CCOc1ccc(Nc2ncc3cc(-c4c(Cl)cccc4Cl)c(=O)n(C)c3n2)cc1,12.6
18,CCN(CC)CCCCN1c2ccccc2Oc2ccc(Cl)cc21,22.7
19,O=C(N/N=C/c1ccc([N+](=O)[O-])o1)c1ccc(O)cc1,18.8
20,N=C(N)NN=C1C=CC(=NNC(N)=S)C=C1,8.3
21,O=c1[nH]c2ccccc2n1CCCN1CCN(C(c2ccccc2)c2ccccc2)CC1,-9.27
22,COc1ccc(C2C(=O)c3ccccc3C2=O)cc1,98.2
23,CN1CCCC(CC2c3ccccc3Sc3ccccc32)C1 (centres undefined),34.4
24,CCCC(=O)Nc1ccc(OCC(O)CNC(C)C)c(C(C)=O)c1 (centres undefined),-5.99
25,C=C1C(=O)O[C@H]2[C@H]1CC/C(C)=C\CC[C@@]1(C)O[C@@H]21,9.8
26,CCc1cc2c(c(CC)n1)CCC(=O)N2Cc1ccc(-c2ccccc2-c2nnn[nH]2)cc1,0.45

row,Compound,inhibition [%]
1,NC(=O)OCC(O)COc1ccc(Cl)cc1 (centres undefined),47.1
2,CCc1[nH]c(=O)[nH]c1C(=O)c1ccncc1,-6.73
3,Nc1ncnc2c1c(COc1cccc(Cl)c1)nn2C1CCOCC1,-8.17
4,O=C(COc1ccc(Cl)cc1)N1CCN(Cc2ccc3c(c2)OCO3)CC1,6.09
5,CNc1cc2[nH]c(=O)n(-c3ccc(NC(=O)NS(=O)(=O)c4ccc(Cl)s4)cc3)c(=O)c2cc1F,32.7
6,CNC(=O)[C@H]1O[C@@H](n2cnc3c(NCc4cccc(I)c4)ncnc32)[C@H](O)[C@@H]1O,9.22
7,CN(C)Cc1ccc(S(=O)(=O)n2ccc(/C=C/C(=O)NO)c2)cc1,101
8,Cc1cc(CC(C)CC(C)(C)C)n(O)c(=O)c1 (centres undefined),-5.15
9,CC1(C)CCC(C)(C)c2cc(C3(c4ccc(C(=O)O)cc4)OCCO3)ccc21,-3.33
10,Cc1cnc(-c2cnc(NCCNc3ccc(C#N)cn3)nc2-c2ccc(Cl)cc2Cl)[nH]1,3.11
11,O=C(NCCS(=O)(=O)c1ccc(C(F)(F)F)cn1)c1ccc(Cl)cc1,-5.62
12,[O-][S+](c1ccccc1)c1ccc2nnnn2n1 (centres undefined),-5.95
13,COc1ccc(/C=C/C(=O)O)cc1,-4.93
14,COc1ccc2cc3[n+](cc2c1OC)CCc1cc2c(cc1-3)OCO2,-6.81
15,c1ccc2c(c1)CCC[C@H]2Nc1nc2ccccc2[nH]1,96.9
16,CN(C)CCCN1c2ccccc2Sc2ccc(Cl)cc21,59.7
17,CS(=O)(=O)c1ccc(-c2cnc(NCc3ccco3)n3cnnc23)cc1,7.67
18,Cn1cc(CCn2cnc(-c3cnn(C)c3)c2-c2ccc(C#N)cc2)cn1,15
19,Cc1cc(-c2nc(C(=O)Nc3cn(C4CCOCC4)nc3C(N)=O)co2)ccn1,22.8
20,CC1(C(=O)O)NCCc2cc(O)c(O)cc21 (centres undefined),-7.17
21,Cc1cc(C)c(/C=C2\C(=O)Nc3ccccc32)[nH]1,88.8
22,COC(=O)Nc1nc2cc(Sc3ccccc3)ccc2[nH]1,65.2
23,O=c1cc(-c2cccc3c2Sc2ccccc2S3)oc(N2CCOCC2)c1,82.8
24,O=C(O)c1cc(=O)c2ccccc2o1,-1.55
25,C/C=C\C1=C(C(=O)O)N2C(=O)C(NC(=O)C(N)c3ccc(O)cc3)C2SC1 (centres undefined),-7.76
26,O=C1Nc2cc(Br)ccc2/C1=C1/Nc2ccccc2/C1=N\O,93.4
